# Laboratory results taken from PubChem BioAssay AID623870 (Broad Institute, 2012).
# About 2,600 (0.67%) of roughly 390,000 compounds were called active. This is one part of a sample in which actives are shown more often than they occur.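 Rule for the calls: active = mean inhibition of replicates at least 50% and at least half of replicates each reaching 50%; inconclusive = half or more replicates reach 50% but mean below 50%; inactive = the rest.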
# Target: Transforming acidic coiled-coil-containing protein 3 (Homo sapiens) (UniProt Q9Y6A5)
# Assay: disruptors of ARNT/TACC3 protein interaction, primary screen, biochemical, AlphaScreen, single concentration (AID 623870);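 note: 0% = complete ARNT plus TACC3 wells and 100% = ARNT alone without TACC3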
# Settings: AlphaScreen His-ARNT PAS-B/GST-TACC3 binding, luminescence; at 9.99 µM; hits give high values; TACC3 fragment carries E629A point mutation
row,SMILES,inhibition
1,Cc1c(NC(=O)C(=O)N/N=C/c2cccs2)c(=O)n(-c2ccccc2)n1C,4.89% (inactive)
2,C[C@H]1CN([C@@H](C)CO)C(=O)c2cc(N(C)C)ccc2O[C@@H]1CN(C)C(=O)Nc1ccc2c(c1)OCO2,12.1% (inactive)
3,Cc1cccc(NC(=S)N(CCN(C)C)C(C)c2ccco2)c1 (stereo not given),-28.1% (inactive)
4,O=C(C[C@@H]1C[C@@H]2c3cc(NC(=O)C4CCC4)ccc3O[C@@H]2[C@@H](CO)O1)NCc1ccccc1,-8.97% (inactive)
5,C[C@H](CO)N1C[C@H](C)[C@H](CN(C)C(=O)Nc2cccc3ccccc23)Oc2ccc(NS(C)(=O)=O)cc2C1=O,-5.79% (inactive)
6,COc1ccc(NC(=O)N(C)C[C@@H]2Oc3ccc(NS(C)(=O)=O)cc3C(=O)N([C@@H](C)CO)C[C@@H]2C)cc1,-7.68% (inactive)
7,CCOC(=O)C1=C(O)/C(=C/c2cc(C)n(-c3ccccc3)c2C)N=C1C,27.3% (active)
8,COc1cc(-c2nnc(NC(=O)C3=COCCO3)o2)cc(OC)c1OC,45.2% (active)
9,CCSC1(SCC)N=C(N)C2(C#N)C(c3ccccc3)NC(C)=CC12C#N (stereo not given),48.6% (active)
10,CSc1cccc(NC(=S)N(C(C)C)C(C)c2ccccn2)c1 (stereo not given),19% (inactive)
11,C[C@@H]1CN([C@H](C)CO)C(=O)c2cc(C#CCN(C)C)cnc2O[C@@H]1CN(C)C(=O)Cc1cccnc1,-0.97% (inactive)
12,C[C@H](CO)N1C[C@H](C)[C@H](CN(C)C(=O)C2CCOCC2)Oc2ncc(-c3ccccc3)cc2C1=O,-4.96% (inactive)
13,Cc1ccc(Oc2ccc3c(c2)C(=O)N(c2cccc4cccnc24)C3=O)cc1,1.71% (inactive)
14,COc1ccc(C(=O)Nc2ccc3c(c2)C(=O)N(C)C[C@@H](OC)[C@H](C)CN(C(C)=O)[C@@H](C)CO3)cc1,-6.1% (inactive)
15,COc1ccc(NC(=O)N(C)C[C@@H]2Oc3c(NC(=O)C4CCOCC4)cccc3C(=O)N([C@H](C)CO)C[C@@H]2C)cc1,26.5% (inactive)
16,Cc1ccccc1N1CCN(C(=O)c2cccnc2)CC1,-7.09% (inactive)
17,C[C@@H]1CN([C@H](C)CO)S(=O)(=O)c2ccc(-c3ccncc3)cc2O[C@@H]1CN(C)C(=O)CN(C)C,12% (inactive)
18,Cc1cccc(-n2cnc(C(=O)Nc3cccnc3)c2)n1,-3.7% (inactive)
19,CN1[C@@H]2c3ccc(C4=CCCCC4)c(=O)n3C[C@H]1[C@H](CO)[C@H]2C(=O)NCc1ccc(F)cc1,3.89% (inactive)
20,C[C@H]1CN([C@@H](C)CO)C(=O)c2cc(/C=C/c3ccccc3)cnc2O[C@H]1CN(C)Cc1cccc(C(=O)O)c1,-2.95% (inactive)
21,C[C@H](CO)N1C[C@H](C)[C@H](CN(C)C(=O)Cc2ccccn2)Oc2ncc(-c3cncnc3)cc2C1=O,-0.547% (inactive)
22,CNC[C@@H]1Oc2ccc(NC(=O)CCC(F)(F)F)cc2C(=O)N([C@@H](C)CO)C[C@@H]1C,-4.46% (inactive)
23,O=C(COc1cccnc1[N+](=O)[O-])Nc1ccc(Cl)cc1F,-2.26% (inactive)
24,COc1ccc(NC(=O)N(C)C[C@H]2Oc3c(NC(=O)NC(C)C)cccc3C(=O)N([C@@H](C)CO)C[C@H]2C)cc1,-14% (inactive)
25,CN1C[C@H]2[C@@H](c3ccccc31)[C@@H](CO)N2C(=O)Nc1ccccc1,-0.471% (inactive)

row,SMILES,inhibition
1,C#CCOCCOCCOCCNc1nc(N2CCN(C(=O)CCCCCCCCCCNC(=O)[C@H]([C@@H](C)CC)n3cc(CCCCN=C(N)N)nn3)CC2)nc(N2CCN(C(=O)CCCCCCCCCCNC(=O)[C@H](CO)n3cc(CCCSC)nn3)CC2)n1,9.17% (inactive)
2,CCOC(=O)C1CCN(C(=O)C2CCN(S(=O)(=O)c3c(C)noc3C)CC2)CC1,46.8% (active)
3,c1ccc(-c2cn3c(n2)CCc2ccc4cccnc4c2-3)cc1,64.1% (active)
4,O=C(COC(=O)c1ccc(Br)o1)NC12CC3CC(CC(C3)C1)C2,6.24% (inactive)
5,Cc1ccc(S(=O)(=O)N(C)C[C@@H]2Oc3c(NC(=O)c4nc5ccccc5s4)cccc3C(=O)N([C@H](C)CO)C[C@@H]2C)cc1,9.91% (inactive)
6,C[C@@H]1CN([C@@H](C)CO)C(=O)c2cc(NC(=O)Cc3ccccc3)ccc2O[C@@H](C)CCCCO[C@H]1CN(C)C(=O)Cc1ccccc1,-2.35% (inactive)
7,COCC(=O)Nc1ccc2c(c1)[C@@H]1C[C@H](CC(=O)NCc3ccc(Cl)cc3)O[C@H](CO)[C@@H]1O2,-8.13% (inactive)
8,CCCC(NC(=O)c1ccco1)c1nc2ccccc2[nH]1 (stereo not given),-4.8% (inactive)
9,CO[C@H]1O[C@H](CO)[C@@H](OC(=O)Nc2ccccc2-c2ccccc2)[C@H](OC(=O)Nc2ccccc2)[C@H]1OC(=O)Nc1ccccc1,0.749% (inactive)
10,CC=Cc1ccc2n(c1=O)C[C@@H]1[C@@H](CO)[C@H](C(=O)NCC)[C@H]2N1CCC(F)(F)F (mixture of isomers),-2.83% (inactive)
11,Cc1[nH]n(-c2cccc(Cl)c2)c(=O)c1/C=N/n1c(C)nc2ccccc2c1=O,46.7% (active)
12,C[C@H]1CN([C@@H](C)CO)C(=O)c2cc(-c3ccccc3F)cnc2O[C@@H]1CN(C)C,6.21% (inactive)
13,COCCNC(=O)C(OC(=O)c1cccs1)c1ccc(F)cc1 (stereo not given),-9.93% (inactive)
14,COC(=O)CCCCCCC(=O)Nc1ccc(C2OC(CSc3nc(-c4ccccc4)c(-c4ccccc4)o3)CC(c3ccc([N+](=O)[O-])cc3)O2)cc1 (stereo not given),1.18% (inactive)
15,CCOc1cccc(/C=N/NC(=S)NCCN2CCOCC2)c1O,64.9% (active)
16,O=C(C[C@@H]1C[C@H]2c3cc(NC(=O)Nc4ccccc4F)ccc3O[C@H]2[C@@H](CO)O1)NCc1ccncc1,-5.98% (inactive)
17,CC(C)NC(=O)Nc1ccc2c(c1)C(=O)N([C@H](C)CO)C[C@H](C)[C@@H](CN(C)S(=O)(=O)c1ccc(F)cc1)OCCCC[C@H](C)O2,-7.08% (inactive)
18,C#CCOCCOCCOCCNc1nc(N2CCN(C(=O)C([C@@H](C)O)n3cc([C@@H](N)CCCCN)nn3)CC2)nc(N2CCN(C(=O)[C@H](CCCCN)n3cc(CN)nn3)CC2)n1 (stereo not given in full),21.2% (active)
19,COc1ccc(-c2ccc3c(c2)[C@H]2[C@H](CCN2C(=O)c2ccc4c(c2)OCO4)[C@@H](CO)N3)cc1,2.52% (inactive)
20,Cn1c(N)c(C(=O)COC(=O)COc2ccc(Cl)cc2)c(=O)n(C)c1=O,2.04% (inactive)
21,CCc1nnc(NS(=O)(=O)c2ccc(N=Cc3c(C)[nH]n(-c4ccc(C)cc4)c3=O)cc2)s1,45.6% (active)
22,CCOc1ncccc1C(=O)NCCc1ccc(OC)cc1,3.87% (inactive)
23,COc1ccc(S(=O)(=O)Nc2cccc3c2O[C@@H](CN(C)S(=O)(=O)c2ccccc2)[C@@H](C)CN([C@@H](C)CO)C3=O)cc1,1.77% (inactive)
24,C[C@@H]1CN([C@@H](C)CO)C(=O)c2cccc(NC(=O)c3nc4ccccc4s3)c2O[C@@H]1CN(C)Cc1ccc(Cl)c(Cl)c1,-2.22% (inactive)
25,CN(C)C(=O)C[C@@H]1CC[C@@H](NS(=O)(=O)c2ccccc2)[C@H](CO)O1,1.05% (inactive)

row,SMILES,inhibition
1,COCC#Cc1ccc2c(c1)O[C@@H](CN(C)Cc1ccccn1)[C@@H](C)CN([C@@H](C)CO)S2(=O)=O,-0.755% (inactive)
2,Cc1cc(C)nc(N/N=C/c2c(CO)cnc(C)c2O)n1,63% (active)
3,C[C@H]1CN([C@@H](C)CO)C(=O)c2cccc(NC(=O)Nc3ccccc3)c2O[C@H]1CN(C)Cc1ccc(C(F)(F)F)cc1,7.66% (inactive)
4,C[C@H](CO)N1C[C@H](C)[C@@H](CN(C)C)OCCCC[C@H](C)Oc2ccc(NC(=O)C3CCCCC3)cc2C1=O,-2.97% (inactive)
5,CC(C)NC(=O)Nc1ccc2c(c1)CC(=O)N([C@@H](C)CO)C[C@@H](C)[C@H](CN(C)CC1CC1)O2,-5.56% (inactive)
6,C[C@@H]1CCCCO[C@H](CN(C)Cc2ccc(Cl)c(Cl)c2)[C@H](C)CN([C@@H](C)CO)C(=O)c2cc(NC(=O)C3CCCCC3)ccc2O1,-6.84% (inactive)
7,C[C@@H]1CN([C@@H](C)CO)C(=O)c2cccc(NS(=O)(=O)c3cn(C)cn3)c2O[C@H]1CN(C)Cc1ccc(Cl)c(Cl)c1,4.82% (inactive)
8,CCN(C[C@H]1[C@H](c2ccc(-c3ccccc3)cc2)[C@H](CO)N1CC1CC1)C(C)=O,2.62% (inactive)
9,Cc1ccc(NC(=O)CSc2nnc(CNC(=O)c3ccccc3F)o2)cc1Cl,2.2% (inactive)
10,CC(=O)N1[C@@H](CO)[C@@H]2c3ccccc3N(S(=O)(=O)c3ccccc3)C[C@@H]21,4.39% (inactive)
11,O=C(C[C@H]1CC[C@@H](NC(=O)Cc2cccnc2)[C@H](CO)O1)Nc1ccc(-c2ccccc2)cc1,-7.46% (inactive)
12,C/C(=N/NC(=O)CSc1ccccn1)c1ccc([N+](=O)[O-])cc1,-1.61% (inactive)
13,CCN(/N=C/c1ccccc1)c1cc(=O)n(C)c(=O)[nH]1,6.16% (active)
14,O=C(COC(=O)CSc1nnc(-c2ccc(Cl)cc2)o1)Nc1cc(Cl)cc(Cl)c1,2.05% (inactive)
15,COCC(=O)Nc1ccc2c(c1)OC[C@@H](C)N(C(=O)c1cnccn1)C[C@H](C)[C@H](OC)CN(C)C2=O,-8.24% (inactive)
16,C[C@@H]1CCCCO[C@@H](CN(C)S(=O)(=O)c2cn(C)cn2)[C@H](C)CN([C@H](C)CO)C(=O)c2cc(NC(=O)NC3CCCCC3)ccc2O1,-15% (inactive)
17,COc1cccc(/C=N\NC(=O)C2=NNC(=O)C2C)c1O (stereo not given),71.4% (active)
18,C[C@@H]1CCCCO[C@H](CN(C)C(=O)CCC(F)(F)F)[C@H](C)CN([C@@H](C)CO)C(=O)c2cc(NC(=O)CCCCCC(=O)Nc3ccccc3N)ccc2O1,0.568% (inactive)
19,Cc1noc(C)c1S(=O)(=O)N(C)C[C@H]1OCCCC[C@@H](C)Oc2ccc(NC(=O)c3ccccc3)cc2C(=O)N([C@@H](C)CO)C[C@H]1C,-4.16% (inactive)
20,O=C(CN1C(=O)COc2ccc(Cl)cc21)Nc1ccc(N2CCOCC2)cc1,2.76% (inactive)
21,C[C@H](CO)N1C[C@H](C)[C@@H](CN(C)C(=O)C2CCCCC2)Oc2cc(C3=CCCC3)ccc2S1(=O)=O,5.91% (inactive)
22,CC(C)n1cnc2c(NCc3ccccc3)cc(OCC3CCN(C)CC3)cc21,28.3% (active)
23,Oc1c(CN2CCCC2)cc(COCc2ccccc2)c2cccnc12,64.5% (active)
24,C/C(=N\NC(=O)Cc1ccc(Cl)cc1)c1ccccn1,28.6% (active)
25,CCOC(=O)c1nn(-c2cccc(C)c2)cc1C(=O)c1ccccc1,25.6% (inactive)
